Laboratory results taken from PubChem BioAssay AID435005 (Broad Institute, 2010).
Out of some 300,000 compounds screened, about 2,400 (0.8%) were called active. For the sample, actives were picked, then their nearest neighbours and some compounds at random. Values without a mark were called inactive.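 How the source made its calls: active means Every replicate reaches about 75%, or at least half do and their mean reaches it too (limit read from the data); inconclusive means At least half of replicates reach the limit but their mean does not; inactive means Under half of replicates reach the limit.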

Assay: inhibitors of cytokine-induced beta cell apoptosis, primary screen, luminescence (AID 435005);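 further: 0% = cytokine-treated negative control wells and 100% = positive control rescue; higher means more ATP so stronger rescue from cytokine killing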
Conditions: INS-1E cytokine-induced death, ATP luminescence, 48 h; hits give high values; percent of positive-control rescue, neutral wells zero; concentration not given here

Row | SMILES | protection from apoptosis
1 | CC(=O)Nc1ccc(NC(=O)COc2ncnc3ccccc23)cc1 | 1.06%
2 | CNS(=O)(=O)c1ccc(C(=O)NCC(=O)NCCc2ccc3c(c2)OCCO3)cc1 | -2.22%
3 | CN(C(=O)c1cccc(NC(=O)Cc2ccc([N+](=O)[O-])cc2)c1)C1CCC1 | -5.07%
4 | COc1ccc(-c2csc(NC(=O)COC(=O)Cc3ccc(Cl)cc3Cl)n2)cc1 | 2.13%
5 | CC(C)(C)OC(=O)C[C@@H]1C/C=C\C[C@@H](CC(=O)N[C@H](CO)Cc2ccccc2)C(=O)NC[C@@H](c2ccccc2)OC1=O | 6.98%
6 | CC(C)(C)OC(=O)NNc1c2ccccc2nc2ccccc12 | 24.9%
7 | NC(=O)c1c(Nc2nc3c(F)cccc3s2)sc2c1CCCC2 | -4.14%
8 | CC(Sc1nnc(C2CC2)n1C1CC1)C(=O)Nc1ccc(C(N)=O)cc1 (stereo not given) | -0.98%
9 | COc1ccccc1-c1oc2ccccc2c1C#CCCCCO | -5.68%
10 | Cc1ccc(C(=O)NCCNC(=O)c2cnccn2)cc1 | -7.48%
11 | CCOC(=O)c1ccc(-c2ccc(C(=O)Nc3cccnc3)o2)cc1 | 3.72%
12 | Cc1occc(=O)c1OCc1ccc(F)cc1 | -6.87%
13 | CC1O[C@@H](OC2C(O)C(C)O[C@H](OC(=O)[C@]34CCC(C)(C)C[C@H]3C3=CCC5[C@@]6(C)CC(O)C(O[C@@H]7OC(CO)C(O)[C@@H](O)[C@@H]7O)[C@@](C)(C(=O)O)C6CC[C@@]5(C)[C@]3(CO)CC4)C2O[C@H]2OC(C)[C@@H](O[C@@H]3OCC(O[C@@H]4OC(CO)C(O)[C@H](O)C4O)[C@@H](O)[C@@H]3O)[C@H](O)C2O)C(O)C(O)C1O (stereo not given in full) | -2.17%
14 | Fc1cc(F)c2nc(Nc3nc4c(F)cccc4s3)sc2c1 | 103% (active)
15 | O=C(COC(=O)COc1ccccc1F)Nc1cccc(S(=O)(=O)N2CCCCC2)c1 | -4.07%
16 | O=c1c([N+](=O)[O-])cc(C(F)(F)F)cn1Cc1cccc(Cl)c1 | -7.45%
17 | O=C(COC(=O)C1CCCO1)Nc1nc(-c2ccc(F)cc2)cs1 (stereo not given) | 0.639%
18 | O=C(N/N=C/c1ccccn1)c1cccnc1 | -0.0642%
19 | Cc1cc(C(=O)N/N=C/c2ccccn2)c2ccccc2n1 | -6.79%
20 | Nn1c(SCC(=O)NC2CCCc3ccccc32)nnc1C1CC1 (stereo not given) | -5.42%
21 | Cc1nnc(N/N=C/c2ccccn2)[nH]c1=O | 109% (active)
22 | CC(C)CC[n+]1ccn(C2=C([O-])c3ccccc3C(=O)/C2=N\S(=O)(=O)c2ccccc2)c1 | 95% (active)
23 | COc1ccc2nc3n(c(=O)c2c1)-c1cc(C)ccc1C(=O)NC3Cc1ccc(O)cc1 (stereo not given) | 9.76%
24 | Cc1ccc(-c2csc(NC(=O)C3=COCCO3)n2)cc1C | 98.3% (active)
25 | COc1ccc(C(CCNCc2ccccc2F)c2ccc(F)cc2)cc1 (stereo not given) | 1.89%

Row | SMILES | protection from apoptosis
26 | O=C1NC[C@@H](c2ccccc2)OC(=O)[C@H](Cc2ccc(F)cc2)CC/C=C/C[C@H]1CC(=O)N(CCO)Cc1ccccc1 | 5.81%
27 | CC(C)c1ccc(Cc2nnc(NCCCO)[nH]c2=O)cc1 | -1.74%
28 | O=C(Nc1ccccc1)N1CCC(C(=O)N2CCN(Cc3ccccc3)CC2)CC1 | -2.8%
29 | Oc1ccccc1/C=N/n1c(-c2cccs2)n[nH]c1=S | -8.28%
30 | COc1ccc(NC(=O)CNc2cc(S(=O)(=O)N3CCOCC3)ccc2N2CCOCC2)c(OC)c1 | -2.12%
31 | Oc1ccc2ccccc2c1N=Nc1nccs1 | 83.9% (active)
32 | CSc1nc(-c2ccccc2)nc(C(Cl)Cl)n1 | 105% (active)
33 | Cc1cccc(NC(=O)c2ccc(S(=O)(=O)N(C)c3ccccc3)cc2)n1 | -7.09%
34 | CCOc1cc(N2CCOCC2)c(OCC)cc1NC(=O)c1cc(C)nc2ccccc12 | 7.08%
35 | Cc1noc(C)c1C(=O)N1CCOCC1 | -4.19%
36 | C=CC(COCc1ccccc1)N(CC(=O)OC)S(=O)(=O)c1cc(Br)ccc1OC (stereo not given) | 1.07%
37 | COC(=O)c1sc(-c2ccc(C(C)(C)C)cc2)cc1NC(=O)/C=C/C(=O)O | 99.2% (active)
38 | Cc1occc1C(=O)Nc1cccc(S(=O)(=O)N2CCOCC2)c1 | -3.05%
39 | O=C(NC(Nc1nc2ccc([N+](=O)[O-])cc2s1)(C(F)(F)F)C(F)(F)F)c1ccccc1 | 118% (active)
40 | COc1ccc(S(=O)(=O)N(C)C[C@@H]2Oc3ccc(NC(=O)Nc4c(C)noc4C)cc3C(=O)N([C@H](C)CO)C[C@@H]2C)cc1 | 4.1%
41 | COc1cc(OC)c(OC)cc1/C=N/Nc1ncnc2c1[nH]c1ccc(C)cc12 | 6%
42 | O=C(Nc1ccc(C(F)(F)F)cc1)c1cccc(-n2cnnn2)c1 | 8.03%
43 | COc1cc(C(=O)NCC(c2ccco2)N2CCCC2)ccc1OCc1ccccc1 (stereo not given) | 0.158%
44 | COc1ccc(C(=O)NCC(=O)N/N=C/c2ccc([N+](=O)[O-])s2)cc1OC | 91.3% (active)
45 | Cc1cc(S(=O)(=O)NC2CCCCC2)ccc1OCC(=O)NCc1cccnc1 | 6.11%
46 | c1ccc2c(CCN3CCNC[C@H]3Cc3cccc4ccccc34)cccc2c1 | 1.24%
47 | O=C(CSc1nnc(N2CCOCC2)n1-c1cccc(F)c1)N1CCN(c2ccccn2)CC1 | -0.686%
48 | O=C(COC(=O)c1ccc(F)cc1)NCC1COc2ccccc2O1 (stereo not given) | -5.32%
49 | CCCc1ccc(-c2csc(NC(=O)Cc3cccs3)n2)cc1 | 6.06%
50 | Cc1cccc(NC(=O)Nc2nnc(-c3ccccc3)o2)c1 | -2.12%
